In PMC7862700, “An all-to-all approach to the identification of sequence-specific readers for epigenetic DNA modifications on cytosine”:

Key:
Assay in all cases: DAPPL (digital affinity profiling via proximity ligation, sequencing); 10 mM Tris-HCl pH 7.5, 50 mM NaCl, 1 mM DTT, 4% glycerol, room temperature, 30 min; GST-TFs on glutathione beads, 16-mer random dsDNA library, 0.1% formaldehyde crosslink after washing; high values mean tight binding
Settings in all cases: protein: recombinant; tags: N-terminal GST; dsDNA, one strand shown
FLI1 = target: T1, FLI1 (Homo sapiens, UniProt Q01543 1-452)
T1 sequence: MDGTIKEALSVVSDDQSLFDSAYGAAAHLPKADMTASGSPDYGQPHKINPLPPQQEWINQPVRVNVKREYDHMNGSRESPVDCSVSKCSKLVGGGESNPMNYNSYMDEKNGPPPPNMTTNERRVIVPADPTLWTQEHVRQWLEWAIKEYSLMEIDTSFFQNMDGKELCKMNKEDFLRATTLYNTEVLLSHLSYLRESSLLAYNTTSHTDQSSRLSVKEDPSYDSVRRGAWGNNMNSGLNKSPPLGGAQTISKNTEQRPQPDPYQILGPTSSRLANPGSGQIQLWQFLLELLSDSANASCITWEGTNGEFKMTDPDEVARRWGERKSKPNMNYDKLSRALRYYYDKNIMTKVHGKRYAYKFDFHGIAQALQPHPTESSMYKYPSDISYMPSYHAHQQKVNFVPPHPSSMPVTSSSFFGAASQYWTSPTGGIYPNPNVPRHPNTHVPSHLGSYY
Summary of the method: (§1)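 Yeast served to express human transcription factors as GST fusions, which were then captured on glutathione beads and labelled with DNA barcodes. Pooled with a tag-only sample, they were incubated with 200 nmole of a 16-mer random double-stranded DNA library for 30 min at room temperature in Tris/NaCl/DTT/glycerol buffer, washed, crosslinked with 0.1% formaldehyde, ligated by proximity, amplified by PCR and sequenced. Dividing each hexamer's read frequency for a factor by its frequency for the tag-only sample gives the binding signal.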

ELK1 = target: T2, ELK1 (Homo sapiens, UniProt P19419 1-428)
T2 sequence: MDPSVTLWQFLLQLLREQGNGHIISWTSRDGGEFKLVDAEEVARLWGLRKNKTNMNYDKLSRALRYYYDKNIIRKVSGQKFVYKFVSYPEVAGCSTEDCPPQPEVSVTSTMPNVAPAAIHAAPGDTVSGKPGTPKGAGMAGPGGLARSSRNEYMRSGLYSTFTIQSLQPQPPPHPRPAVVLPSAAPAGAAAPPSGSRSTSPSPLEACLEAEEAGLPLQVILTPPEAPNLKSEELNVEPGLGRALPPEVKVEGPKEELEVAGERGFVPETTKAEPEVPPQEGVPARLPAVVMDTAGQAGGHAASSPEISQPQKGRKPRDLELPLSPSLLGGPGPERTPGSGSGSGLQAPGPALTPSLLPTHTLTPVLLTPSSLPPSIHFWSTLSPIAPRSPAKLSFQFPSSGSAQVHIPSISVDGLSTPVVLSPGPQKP
Summary of the method: as §1

GABPA = target: T3, GABPA (Homo sapiens, UniProt Q06546 1-454)
T3 sequence: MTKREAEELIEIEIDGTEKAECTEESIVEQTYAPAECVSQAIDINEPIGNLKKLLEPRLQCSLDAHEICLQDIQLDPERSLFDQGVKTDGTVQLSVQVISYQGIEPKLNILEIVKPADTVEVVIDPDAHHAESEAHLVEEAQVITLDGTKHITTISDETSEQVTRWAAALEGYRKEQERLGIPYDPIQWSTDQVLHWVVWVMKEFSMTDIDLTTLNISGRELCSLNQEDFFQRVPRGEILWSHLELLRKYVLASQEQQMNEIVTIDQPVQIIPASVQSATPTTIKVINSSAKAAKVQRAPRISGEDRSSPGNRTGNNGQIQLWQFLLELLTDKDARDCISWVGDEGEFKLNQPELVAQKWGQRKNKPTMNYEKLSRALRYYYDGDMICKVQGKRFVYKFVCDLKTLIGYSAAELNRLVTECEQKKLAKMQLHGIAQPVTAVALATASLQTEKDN
Summary of the method: as §1

ERG = target: T4, ERG (Homo sapiens, UniProt P11308 1-479)
T4 sequence: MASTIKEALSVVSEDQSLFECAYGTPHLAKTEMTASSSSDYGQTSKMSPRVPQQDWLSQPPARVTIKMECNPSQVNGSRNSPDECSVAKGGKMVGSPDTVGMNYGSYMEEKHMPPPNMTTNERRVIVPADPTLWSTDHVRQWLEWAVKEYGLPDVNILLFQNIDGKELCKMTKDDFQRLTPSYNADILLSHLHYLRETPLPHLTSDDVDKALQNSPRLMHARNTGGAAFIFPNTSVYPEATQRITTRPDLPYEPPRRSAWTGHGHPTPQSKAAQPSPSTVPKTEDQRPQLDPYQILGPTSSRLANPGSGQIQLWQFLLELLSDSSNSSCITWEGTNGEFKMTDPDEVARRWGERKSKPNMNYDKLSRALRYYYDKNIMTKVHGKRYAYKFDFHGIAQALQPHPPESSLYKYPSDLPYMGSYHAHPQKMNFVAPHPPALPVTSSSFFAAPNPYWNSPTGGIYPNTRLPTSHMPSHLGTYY
Summary of the method: as §1

ELF1 = ELF1 (Homo sapiens, UniProt P32519 1-619)
ELF1, sequence (P32519 whole entry): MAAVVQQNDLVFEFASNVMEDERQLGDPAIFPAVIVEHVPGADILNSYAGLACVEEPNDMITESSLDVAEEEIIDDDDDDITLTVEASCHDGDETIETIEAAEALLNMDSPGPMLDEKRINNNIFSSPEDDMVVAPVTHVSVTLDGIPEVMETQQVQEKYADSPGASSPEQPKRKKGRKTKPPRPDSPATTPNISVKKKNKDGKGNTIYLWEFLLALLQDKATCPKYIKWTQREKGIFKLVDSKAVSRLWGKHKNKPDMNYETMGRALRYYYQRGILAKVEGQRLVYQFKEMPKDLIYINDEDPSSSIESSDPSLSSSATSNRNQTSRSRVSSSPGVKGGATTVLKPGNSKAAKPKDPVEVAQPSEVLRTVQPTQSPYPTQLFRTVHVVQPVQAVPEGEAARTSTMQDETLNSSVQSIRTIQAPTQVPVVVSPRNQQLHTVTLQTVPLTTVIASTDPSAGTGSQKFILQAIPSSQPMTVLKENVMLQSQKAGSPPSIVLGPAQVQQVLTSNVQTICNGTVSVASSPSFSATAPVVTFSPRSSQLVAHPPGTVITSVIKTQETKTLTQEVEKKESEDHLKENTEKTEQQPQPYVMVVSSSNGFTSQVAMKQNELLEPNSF
Summary of the method: as §1

EHF = target: T5, EHF (Homo sapiens, UniProt Q9NZC4 1-300)
T5 sequence: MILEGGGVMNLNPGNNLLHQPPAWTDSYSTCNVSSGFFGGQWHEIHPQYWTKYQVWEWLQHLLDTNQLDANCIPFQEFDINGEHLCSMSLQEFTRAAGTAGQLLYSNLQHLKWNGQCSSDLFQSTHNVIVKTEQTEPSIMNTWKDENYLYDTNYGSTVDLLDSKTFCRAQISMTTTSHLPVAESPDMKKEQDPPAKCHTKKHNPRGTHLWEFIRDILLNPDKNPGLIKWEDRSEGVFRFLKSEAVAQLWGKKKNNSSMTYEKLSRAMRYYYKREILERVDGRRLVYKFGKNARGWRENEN
Summary of the method: as §1

SPIB = SPIB (Homo sapiens, UniProt Q01892 1-262)
SPIB, sequence (Q01892 whole entry): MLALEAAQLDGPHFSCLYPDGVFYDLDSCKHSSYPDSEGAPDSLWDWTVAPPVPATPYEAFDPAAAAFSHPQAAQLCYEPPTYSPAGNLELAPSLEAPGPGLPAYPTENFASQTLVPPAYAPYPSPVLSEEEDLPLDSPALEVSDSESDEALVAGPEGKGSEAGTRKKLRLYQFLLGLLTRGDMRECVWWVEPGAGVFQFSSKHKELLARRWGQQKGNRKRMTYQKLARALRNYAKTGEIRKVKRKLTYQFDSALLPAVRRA
Summary of the method: as §1

SPIC = target: T6, SPIC (Homo sapiens, UniProt Q8N5J4 1-248)
T6 sequence: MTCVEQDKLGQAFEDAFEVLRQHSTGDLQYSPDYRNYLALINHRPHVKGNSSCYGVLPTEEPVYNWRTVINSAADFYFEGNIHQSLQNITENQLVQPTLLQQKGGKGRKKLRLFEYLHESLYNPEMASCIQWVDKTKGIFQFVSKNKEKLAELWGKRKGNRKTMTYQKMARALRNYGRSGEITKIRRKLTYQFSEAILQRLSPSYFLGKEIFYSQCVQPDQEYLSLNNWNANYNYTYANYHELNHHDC
Summary of the method: as §1

ELF4 = ELF4 (Homo sapiens, UniProt Q99607 1-663)
ELF4, sequence (Q99607 whole entry): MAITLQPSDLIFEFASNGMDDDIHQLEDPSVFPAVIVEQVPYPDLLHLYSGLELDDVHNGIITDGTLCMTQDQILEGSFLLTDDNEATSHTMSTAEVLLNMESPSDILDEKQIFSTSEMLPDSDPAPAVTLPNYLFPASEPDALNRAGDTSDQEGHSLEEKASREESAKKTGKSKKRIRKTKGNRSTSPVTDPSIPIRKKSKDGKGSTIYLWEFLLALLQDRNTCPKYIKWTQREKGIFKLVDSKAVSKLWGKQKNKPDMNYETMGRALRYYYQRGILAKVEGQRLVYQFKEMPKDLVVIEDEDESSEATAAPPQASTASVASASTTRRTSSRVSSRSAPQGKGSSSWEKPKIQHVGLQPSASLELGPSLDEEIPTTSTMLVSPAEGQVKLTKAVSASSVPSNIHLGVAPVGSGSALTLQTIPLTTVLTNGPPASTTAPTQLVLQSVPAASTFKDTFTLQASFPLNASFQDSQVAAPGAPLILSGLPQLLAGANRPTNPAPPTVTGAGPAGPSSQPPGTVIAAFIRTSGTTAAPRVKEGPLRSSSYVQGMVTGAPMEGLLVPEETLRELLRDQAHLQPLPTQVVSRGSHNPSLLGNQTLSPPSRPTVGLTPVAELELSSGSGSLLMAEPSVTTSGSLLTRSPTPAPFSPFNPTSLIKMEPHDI
Summary of the method: as §1

Question: What does the source list for ACAGCC?
Answer: binding signal (FLI1): 1 fold enrichment (6-mer frequency, TF over GST control); binding signal (ELK1): 1.1 fold enrichment (6-mer frequency, TF over GST control); binding signal (GABPA): 1.07 fold enrichment (6-mer frequency, TF over GST control); binding signal (ERG): 1.02 fold enrichment (6-mer frequency, TF over GST control); binding signal (ELF1): 1.11 fold enrichment (6-mer frequency, TF over GST control); binding signal (EHF): 1.11 fold enrichment (6-mer frequency, TF over GST control); binding signal (SPIB): 1.03 fold enrichment (6-mer frequency, TF over GST control); binding signal (SPIC): 1.08 fold enrichment (6-mer frequency, TF over GST control); binding signal (ELF4): 1.11 fold enrichment (6-mer frequency, TF over GST control)
